The text below walks through data of paper PMC5540273 (PLoS ONE, 2017).
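Also: KINOMEscan kinase panel screen.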

The first experiment deals with CDK2. The conditions noted are these: concentration: 1 μM, replicates: in singlicate; n = 1.
`COc1cccc(CC(=O)N2CCc3cc(-c4cn(C)c5ncnc(N)c45)ccc32)c1` [GSK2608899]: the “%Inh” value amounted to 18%.

In the case of `N#Cc1cnc2cc(-c3cnc(CNCCN4CCOCC4)s3)ccc2c1Nc1ccc(Oc2ccccc2)cc1` [GW664114], the “%Inh” value is 0%.

Turning to `COc1cccc2c(-c3ccncc3)c(-c3ccc(F)cc3)nn12` [GW468513], the “%Inh” value turned out to be 4%.

For `COc1cccc(NC(=O)NCCNc2ccnc(Nc3ccc(F)cc3)n2)c1` [GSK1379879], the “%Inh” value was 0%.

Consider `Nc1ncc(-c2ccc3nccc(-c4ccncc4)c3c2)cc1S(=O)(=O)N1CCCCC1` [GSK1693850], for which the “%Inh” value is given as 0%.

The test system of the next experiment is CDK3. The conditions noted are these: concentration: 1 μM, replicates: in singlicate; n = 1.
Regarding `O=C(Nc1n[nH]c2nc(-c3ccccc3O)ccc12)C1CC1` [SB-711880], the “%Inh” value is recorded as 22%.

For the molecule `N#CC1(c2cccc(C(=O)Nc3cccc(Oc4ccc5nc(NC(=O)C6CC6)sc5n4)c3)c2)CC1`, the “%Inh” value was found to be 0%.

For `Cl.Cl.NCC(NC(=O)c1cc(-c2cccnc2)c(-c2ccnc3[nH]ccc23)s1)c1ccccc1` (stereo not drawn) [GSK1323434], the “%Inh” value stood at 26%.

As to `COc1cccc(C2=C(Nc3cccc(O)c3)C(=O)NC2=O)c1` [SB-390771], the “%Inh” value came out at 13%.

Turning to `Fc1cc(Cl)ccc1Nc1ccnc2cc(-c3ccc(CN4CCSCC4)o3)ccc12` [GW560106], the “%Inh” value was determined as 0%.

As to `O=C(O)C(F)(F)F.O=c1[nH]ccc2nc(N[C@@H]3CCNC3)nc(Nc3ccc4c(c3)S(=O)(=O)CC4)c12` [GSK2181306], the “%Inh” value stood at 53%.

In the case of `Cc1ccccc1CC(=O)N1CCc2cc(-c3cn(C)c4ncnc(N)c34)ccc21` [GSK2603346], the “%Inh” value amounted to 2%.
